Results with a measured potency or affinity are listed apart. Unmarked numbers belong to inactive results. How the calls were made is not given here.

This assay is described as follows: HepG2 cell cytotoxicity, cytotoxicity control, set 4 (AID 504910). The settings on record: series mostly up to 50 µM; viability: at the top concentration.
As for `CCSc1nc(C)c(C)c(=O)[nH]1`, the “viability” value is 96.9%.

On to `Cc1nc(SCc2ccccc2Cl)[nH]c(=O)c1C`, for which the “viability” value was 96.9%.

With `CCC(Sc1nc2c(c(=O)[nH]1)CCC2)C(=O)Nc1cccc(OC)c1` (stereo unspecified), the “viability” value was 101%.

Turning to `Cc1ccc(NC(=O)COC(=O)CCc2c[nH]c3ccccc23)cc1[N+](=O)[O-]`, the “viability” value is 94.4%.

On to `Cc1c[nH]c(=S)[nH]c1=O`, for which the “viability” value was 96.7%.

Take `Cc1cnc(SCC(=O)NC2CCCCC2)[nH]c1=O`: the “viability” value was 97.8%.

`Nc1cc(=O)[nH]c(SCC(=O)NC2CCCCC2)n1`: the “viability” value was 95.5%.

With `Cc1cc(Br)ccc1NC(=O)c1cnc(N2CCN(c3ccccn3)CC2)c2ccccc12`, the “viability” value is 81.3%.

`O=C(CSc1nc2c(c(=O)[nH]1)CCC2)NC1CCCCC1`: the “viability” value was 101%.

For the compound `O=C(CSc1ncccn1)NC1CCCCC1`, the “viability” value is 100%.

Turning to `O=C(CSc1nc2c(c(=O)[nH]1)CCCC2)NC1CCCCC1`, the “viability” value is 86.7%.

Take `Cc1[nH]c(=S)[nH]c(=O)c1C`: the “viability” value is 92.7%.

`CC(C)CCNC(=O)CSc1nc2c(c(=O)[nH]1)CCC2`: the “viability” value is 98.9%.

`COc1cccc(NC(=O)CSc2nc3ccccc3c(=O)[nH]2)c1`: the “viability” value was 96.4%.

Regarding `CNC(=O)CSc1nc2ccccc2c(=O)[nH]1`, the “viability” value is 95.1%.

As for `NC(=O)CSc1nc2ccccc2c(=O)[nH]1`, the “viability” value was 98%.

As for `O=c1[nH]c(=S)[nH]c2ccccc12`, the “viability” value is 93.8%.

In the case of `CCC(Sc1nc2ccccc2c(=O)[nH]1)C(=O)NC1CCCCC1` (stereo unspecified), the “viability” value is 100%.

On to `O=C(CSc1nc2ccccc2c(=O)[nH]1)NCc1ccc(Cl)cc1`, for which the “viability” value was 94.9%.

Regarding `NNC(=O)c1ccncc1`, the “viability” value is 92.1%.

For `CC1CCN(C(=O)C2CCN(c3nnc(-n4cccc4)s3)CC2)CC1`, the “viability” value is 90.4%.

On to `Cc1ccc(NC(=O)CSc2nc3ccccc3c(=O)[nH]2)cc1Cl`, for which the “viability” value was 91.9%.

Regarding `O=C(CSc1nccc(=O)[nH]1)NC1CCCCC1`, the “viability” value is 102%.

Regarding `COC(=O)c1ccc(CNc2c(N3CCCC3)c(=O)c2=O)cc1`, the “viability” value is 103%.

As to `CN(C(=O)CSc1nc2ccccc2c(=O)[nH]1)C1CCCCC1`, the “viability” value was 96.2%.

Consider `Cn1c(SCC(=O)NC2CCCCC2)nc2ccccc2c1=O`, for which the “viability” value was 94%.

For the compound `Cc1nc(SCC(=O)NCCC(C)C)[nH]c(=O)c1C`, the “viability” value is 92%.

As for `Cc1cccc(/C=C/C(=O)c2ccc([N+](=O)[O-])o2)c1`, the “viability” value is 90.5%.

`COc1c(N2CCNC(C)C2)c(F)cc2c(=O)c(C(=O)O)cn(C3CC3)c12` (stereo unspecified): the “viability” value was 91.9%.

Turning to `CN1CCC(NC(=O)CSc2nc3ccccc3c(=O)[nH]2)CC1`, the “viability” value is 86.5%.

Consider `CCCc1cc(C(N)=S)ccn1`, for which the “viability” value was 88.6%.

The values above are taken from PubChem BioAssay AID504910 (Southern Research Specialized Biocontainment Screening …, 2011).
